Assay results from PubChem BioAssay (Tox21).
Values joined by “and” are separate entries in the source; they are usually repeats but may differ in a detail not shown here. Equal values may be shown once. Results filed as inconclusive are left out. The source holds several records for some structures; these can differ, active in one and inactive in another. Active and inactive are the calls of the source. Calls come from the whole dose curve; as a rule, active = well fitted cell-killing curve with a large enough effect in the repeat runs; inconclusive = weak or mixed curves; inactive = no such curve, though single readings can be large or run the other way.

Assay: qHTS assay for identifying genotoxic compounds that show differential cytotoxicity against isogenic chicken DT40 cell lines with known DNA damage response pathways - Rad54/Ku70 mutant cell line (AID 743015); note: nearly all actives have a fitted effect of over 60% in size
Conditions: DT40 Rad54/Ku70 mutant viability, CellTiter-Glo, 40 h; series mostly up to 66.8 µM
Text: National Center for Advancing Translational Sciences [NCATS]
NIH Chemical Genomics Center [NCGC]
U.S. Environmental Protection Agency [EPA]
National Institutes of Environmental Health Sciences [NIEHS]
National Toxicology Program [NTP]
U.S. Food and Drug Administration [FDA]
DNA repair pathways play a critical role in cellular homeostasis by repairing DNA damage induced by endogenous processes and xenobiotics. Isogenic chicken DT40 cell lines deficient in different DNA repair pathways can be used to identify genotoxic compounds and aid in characterizing the nature of the DNA damage induced. Two DNA repair-deficient cell lines with disrupted genes, Rad54/Ku70 or Rev3, were used to screen the Tox21 10K compound library. Possible genotoxicity was based on the presence of a significant increase in cytotoxicity in one or more of the DNA repair-deficient cell lines compared to that observed in the parental DNA repair-proficient cell line. CellTiter Glo viability assay (Promega, Madison, WI) was used to measure cell viability in these cells after compound treatment. This assay includes the data from the Rad54/Ku70 mutant cell line.
Tox21 Assay Protocol Summary:
300 DT40 mutant cells in 5 uL/well were dispensed into white, solid-bottom 1536-well plates using a Multidrop Combi (ThermoFisher Scientific, Waltham, MA) dispenser. After the assay plates were incubated at 37 C/5% CO2 for approximately 0.5 hour, 23 nL of compounds dissolved in DMSO, positive controls or DMSO only was transferred into the assay plate by a pintool work station (Kalypsys, San Diego, CA). The assay plates were incubated at 37 C/5% CO2 for 40 hours. After 5 uL per well of CellTiter-Glo reagent was added into each well of the assay plates, the plates were incubated for 30 min at room temperature and the luminescence intensity of the plates was measured using a ViewLux (PerkinElmer, Shelton, CT) plate reader.
Potency is the fitted concentration of half-maximal effect.

Structure (SMILES)	Potency
CS(=O)(=O)c1ccc(C(=O)C2C(=O)CCCC2=O)c([N+](=O)[O-])c1	45.6 µM (active)
Clc1ccc(C(Cl)(Cl)Cl)c(Cl)c1	inactive
Fc1ccc(Oc2ccnc3cc(Cl)cc(Cl)c23)cc1	61.1 µM (active)
Oc1ccc2ccc3cccc4ccc1c2c34	30.6 µM (active)
CN(C)CCc1c[nH]c2cccc(O)c12	42.8 µM (active)
Cc1cc(C)cc(OP(=O)(Oc2cc(C)cc(C)c2)Oc2cc(C)cc(C)c2)c1	inactive
O=C(O)C1C2CCC(O2)C1C(=O)O (stereo not given)	inactive
C[C@]12Cc3nonc3C[C@@H]1CC[C@@H]1[C@@H]2CC[C@@]2(C)[C@H]1CC[C@]2(C)O	18.8 µM (active)
O=S(=O)(c1ccc(Cl)cc1)c1ccc(Cl)cc1	52.8 µM (active)
CC(C)[C@H](C(=O)O[C@H](C#N)c1cccc(Oc2ccccc2)c1)c1ccc(Cl)cc1	30.6 µM (active)
CC(C)(C)C(O)/C(=C\c1ccc(Cl)cc1Cl)n1cncn1 (stereo not given)	18.6 µM (active)
O=c1ssc(Cl)c1Cl	3.44 µM (active)
CC(=O)Nc1ccc2c(c1)Cc1ccccc1-2	62.1 µM (active)
CC(C)Oc1cccc(NC(=O)c2ccccc2C(F)(F)F)c1	30.6 µM (active)
CC[C@H](C)[C@H]1O[C@]2(C=C[C@@H]1C)C[C@@H]1C[C@@H](C/C=C(\C)[C@@H](O[C@H]3C[C@H](OC)[C@@H](O[C@H]4C[C@H](OC)[C@@H](O)[C@H](C)O4)[C@H](C)O3)[C@@H](C)/C=C/C=C3\CO[C@@H]4[C@H](O)C(C)=C[C@@H](C(=O)O1)[C@]34O)O2	26.6 µM (active) and 6.42 µM (active)
CC(=O)O[C@H]1CC[C@@]2(C)C(=CC[C@@H]3[C@@H]2CC[C@]2(C)C(=O)CC[C@@H]32)C1	inactive
CC1(C)[C@H](C(=O)O[C@H](C#N)c2cccc(Oc3ccccc3)c2)[C@@H]1/C=C(\Cl)C(F)(F)F	40.1 µM (active)
N#CCCC(Br)(C#N)CBr (stereo not given)	7.7 µM (active)
Oc1cc(Cl)c(Cl)c(Cl)c1	inactive
ClC1=C(Cl)C2(Cl)C3C(Cl)C(Cl)CC3C1(Cl)C2(Cl)Cl (stereo not given)	24.3 µM (active)

Structure (SMILES)	Potency
COc1ccc(N)cc1N	9.99 µM (active) and 7.38 µM (active)
O=[N+]([O-])c1cc(C(F)(F)F)c(Cl)c([N+](=O)[O-])c1Cl	0.386 µM (active)
CCOC(=O)C1(c2ccccc2)CCN(CCC(C#N)(c2ccccc2)c2ccccc2)CC1	5.31 µM (active) and 9.44 µM (active)
CC(Cc1ccc(C(C)(C)C)cc1)CN1C[C@@H](C)O[C@@H](C)C1 (stereo not given in full)	4.86 µM (active)
C[C@@H]1O[C@@H](O[C@H]2C[C@@H](O)[C@]3(CO)[C@H]4[C@H](O)C[C@]5(C)[C@@H](C6=CC(=O)OC6)CC[C@]5(O)[C@@H]4CC[C@]3(O)C2)[C@H](O)[C@H](O)[C@H]1O	1.88 µM (active) and 580 nM (active)
CCCN(CCC)c1c([N+](=O)[O-])cc(S(N)(=O)=O)cc1[N+](=O)[O-]	22.1 µM (active)
BrC(Br)C(Br)(Br)Br	inactive
CC(C)OS(C)(=O)=O	inactive
CC(C)[C@H](C(=O)OC(C#N)c1cccc(Oc2ccccc2)c1)c1ccc(OC(F)F)cc1 (stereo not given in full)	27.3 µM (active)
c1ccc2cc3c(cc2c1)-c1cccc2cccc-3c12	inactive
CN(C)[C@@H]1C(=O)C(C(N)=O)=C(O)[C@@]2(O)C(=O)C3=C(O)c4c(O)ccc(Cl)c4[C@@](C)(O)[C@H]3C[C@@H]12	inactive and 62.4 µM (active)
COc1cc(C=O)cc2c1[C@H](COC(N)=O)[C@]1(OC(C)=O)ON2C[C@H]2[C@@H]1N2C(C)=O	0.0069 µM (active)
CCOC(=O)CC(=O)CCl	24.3 µM (active)
CC(C)(O)c1cnn2c(-c3ccc(F)c(-c4c(F)cccc4C#N)c3)cnc2n1	21.7 µM (active)
CSCCCN=C=S	43.3 µM (active)
CN(C)CCc1c[nH]c2ccc(O)cc12	inactive
Cc1cc(C)c(C2=C(OC(=O)CC(C)(C)C)C3(CCCC3)OC2=O)c(C)c1	inactive
N#CNC#N	61.8 µM (active)
C=CCC1=C(C)C(OC(=O)C2C(C=C(C)C)C2(C)C)CC1=O (stereo not given)	18.7 µM (active)
Cc1cc(C(F)(C(F)(F)F)C(F)(F)F)ccc1NC(=O)c1cccc(I)c1C(=O)NC(C)(C)CS(C)(=O)=O	30.8 µM (active)
